Source: PubChem BioAssay (Tox21)
Values without a mark were called inactive. Active and inactive are the calls of the source. The call rests on the fitted dose curve; in most records, active means well fitted activation curve with a large enough effect in the repeat runs; inconclusive means weak or mixed curves; inactive means flat fitted curve, though single readings scatter.

These compounds were tested against KiSS-1 receptor (Homo sapiens) (UniProt Q969F8) (assay: Human kisspeptin (KISS1R) small molecule agonists, calcium flux assay in KISS1R-HEK293 cells (AID 1920064)). Conditions: KISS1R-HEK293, calcium flux fluorescence, agonist; series mostly up to 76.8 µM.
Chain of KiSS-1 receptor (Homo sapiens) (Q969F8 whole entry, looked up): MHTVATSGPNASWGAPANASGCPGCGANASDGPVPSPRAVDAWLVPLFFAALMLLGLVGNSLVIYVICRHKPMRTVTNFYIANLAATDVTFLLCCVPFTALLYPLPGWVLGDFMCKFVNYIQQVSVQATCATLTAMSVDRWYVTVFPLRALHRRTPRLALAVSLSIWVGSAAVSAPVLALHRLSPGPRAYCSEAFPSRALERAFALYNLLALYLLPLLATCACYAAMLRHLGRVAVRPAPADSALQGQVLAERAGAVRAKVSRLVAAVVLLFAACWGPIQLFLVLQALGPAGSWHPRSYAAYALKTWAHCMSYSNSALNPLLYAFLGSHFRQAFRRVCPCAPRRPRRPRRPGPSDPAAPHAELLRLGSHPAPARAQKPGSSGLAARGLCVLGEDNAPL
From the text: National Center for Advancing Translational Sciences [NCATS]
Division of Preclinical Innovation [DPI]
U.S. Environmental Protection Agency [EPA]
National Institutes of Environmental Health Sciences [NIEHS]
National Toxicology Program [NTP]
U.S. Food and Drug Administration [FDA]
Kisspeptin and its receptor KISS1R play key roles in mammalian reproduction due to their involvement in the onset of puberty and control of the hypothalamic-pituitary-gonadal axis such as regulates GnRH release from the hypothalamus. The kisspeptin/KISS1R system also plays a direct role in peripheral organs (including the ovary, testis, uterus, and placenta) and is implicated in reproductive diseases such as miscarriage and polycystic ovary syndrome (PCOS). Abnormal KISS1R activity is associated with abnormal puberty, infertility, endometriosis, and hormone-dependent tumors. The KISS1 receptor (KISS1R, also called GPR54), a G-protein-coupled receptor (GPCR), acts (through phospholipase C) to increase intracellular inositol trisphosphate and then release intracellular calcium stores. Cell-based KISS1R-HEK293 assay is using HEK293 cells that have been genetically engineered to express the human KISS1R, which activity can be measured by calcium signaling. A compound/drug can activate (agonist) KISS1R that can be monitored by levels of intracellular calcium.
KISS1R-HEK293 cells developed by Codex Corp contain human KISS1R gene, which was stably integrated into HEK 293 cells. The compound activation can be detected by fluorescence intensity via calcium flux assay. This cell line has been used to screen the Tox21 10K compound library to identify agonists of KISS1R.
KISS1R-Hek293 cells were dispensed at 1500 cells/4uL/well in 1536-well black wall/clear bottom plates using a multidrop dispenser. After the assay plates were incubated at a 37 C/5% CO2 incubator for 18 hours, 4 microL of Calcium Dye Solution was added to each well. The plates were incubated at 37 C for 1 hour. And then 23 nL of compounds dissolved in DMSO, positive controls, or DMSO only was transferred to the assay plate by a pin tool station. The fluorescence intensity in the plates was measured using FDSS 7000EX kinetic plate reader with a filter set of Ex/Em=480/540 for 3 min at 1 sec intervals. Each test compound was measured at 15 concentrations and in triplicates.
On the % scale 0 is the no-effect control and ±100 the full control effect.

SMILES | outcome | activation
CCN(CC)CCNC(=O)c1cc(Br)c(N)cc1OC | inactive | –
Nc1cccc(S(=O)(=O)c2cccc(N)c2)c1 | inactive | –
c1ccc(CNCCNCc2ccccc2)cc1 | inactive | –
C=CC(=O)OCCOCC(CC)(COCCOC(=O)C=C)COCCOC(=O)C=C | inactive | –
Cc1c(Cn2ccnc2)c2ccccc2n1CCC(=O)O | inactive | –
CCCCCCCCCCCCOC(=O)c1ccc(O)cc1 | inactive | –
Cc1cc(F)ccc1-c1cc(N2CC[C@@H](O)[C@H]2CO)ncc1N(C)C(=O)C(C)(C)c1cc(C(F)(F)F)cc(C(F)(F)F)c1 | inactive | –
CCN(CC)CCc1nc(-c2ccccc2)no1 | inactive | –
CCOC(=O)CC | inactive | –
O=C(CCCl)NCCc1ccccc1 | inactive | –
Cc1cc(S(=O)(=O)O)ccc1N=Nc1c(O)ccc2ccccc12 | inactive | –
Cc1cccc(C)c1NC(=O)CN1CCCC1 | inactive | –
CCCCC(CC)CN (stereo not given) | inactive | –
NC(=O)c1ccncc1 | inactive | –
NCC(=O)O | – | -0.57% [at 15.8 µM]
CC(C)OC(=O)C(C)N(C(=O)c1ccccc1)c1ccc(F)c(Cl)c1 (stereo not given) | inactive | –
CC(C)CC(C)CC(C)CC(C)COC(=O)c1ccccc1C(=O)OCC(C)CC(C)CC(C)CC(C)C (stereo not given) | inactive | –
OCC(F)(F)F | inactive | –
CCN(O)CC | inactive | –
NS(=O)(=O)c1ccc(Cl)c(S(N)(=O)=O)c1 | inactive | –

SMILES | outcome | activation
OCC(CBr)(CBr)CBr | inactive | –
CN(C)CCn1nnnc1SCC1=C(C(=O)O)N2C(=O)[C@@H](NC(=O)Cc3csc(N)n3)[C@H]2SC1 | inactive | –
Cc1cccc2nccnc12 | inactive | –
COc1ccc(N)c([N+](=O)[O-])c1 | inactive | –
NCC(=O)CCC(=O)O | inactive | –
COCC(=O)Nc1c(I)c(C(=O)NCC(O)CO)c(I)c(C(=O)N(C)CC(O)CO)c1I (stereo not given) | inactive | –
Cc1ccccc1CCO | inactive | –
C=CC(C)(C)O | inactive | –
C#CC(O)CCCCC (stereo not given) | inactive | –
CO[Si](OC)(OC)OC | inactive | –
O=C1c2ccccc2C(=O)C1c1ccc(Br)cc1 | inactive | –
CN(C)C(=O)CNC(=O)Cc1ccccc1 | inactive | –
C=CCN1CCc2nc(N)sc2CC1 | inactive | –
O=C(O)c1ccccc1C(=O)Nc1ccc(S(=O)(=O)Nc2nccs2)cc1 | inactive | –
Nc1ccc(S(=O)(=O)NCc2ccccc2)cc1 | inactive | –
CN=C(NC#N)NCCSCc1csc(N=C(N)N)n1 | inactive | –
CC(CCl)OC(C)CCl (stereo not given) | inactive | –
O=CN1CCCCC1 | inactive | –
CCC(=O)C(=O)CC | inactive | –
CCC(C(=O)OCCN1CCOC(c2ccccc2)C1C)c1ccccc1 (stereo not given) | inactive | –
